For assay [1], the system named is Wnt5a (protein binding on small-molecule microarray). Briefly: small molecules binding Wnt5a protein – biophysical, small-molecule microarray, 635/667 nm fluorescence, primary screen (AID 1142).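 Also: fluorescence read at 667 nm with signal to noise per printed feature.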 The following applies: 635 nm fluorescence, higher = more signal.
Assay [2] is described as follows: ATP-based viability of Huh7 replicon cells – cell-based, CellTiter-Glo luminescence, basal, 48 h, cytotoxicity control for HCV replication inhibitor project, primary screen (AID 1143).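 Also: Huh7 hepatoma cells carrying a hepatitis C replication reporter with no stimulus; test concentration not given here.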 The conditions noted are these: higher = more signal, called active from +8 up or from −8 down. Background: In antiviral work, replicon cells carry a viral genome segment that copies itself.

Assay [3] is described as follows: Pseudomonas biofilm growth suppression – PAO1 strain, BacTiter-Glo luminescence, LB-PBS, primary screen (AID 1144). The following applies: P. aeruginosa PAO1 biofilm, 12 h, higher = more signal.
The nature of assay [4]: basal CRE-LacZ reporter activity in PC12 – cell-based, unstimulated, primary screen (AID 1145). The following applies: no forskolin, luminescence, 4.5 h, higher = more signal, called active from +8 up or from −8 down.
Assay [5] in a line: forskolin-driven CRE-LacZ activity in PC12 – cell-based, CRE-LacZ reporter, forskolin-stimulated, primary screen (AID 1146).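 Also: PC12 cells with 6xCRE LacZ reporter stimulated by forskolin 10 µM; beta-galactosidase reporter signal reflecting CREB driven transcription.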 The conditions noted are these: luminescence, 4.5 h, higher = more signal, called active from +8 up or from −8 down.
In assay [6] the target is Streptavidin (Streptomyces avidinii) (UniProt P22629). Briefly: compounds binding control protein streptavidin – biophysical, small-molecule microarray, 635/667 nm fluorescence, artefact control for SMM compound annotation, primary screen (AID 1147).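 Also: signal reflects streptavidin binding to arrayed compounds as a control protein.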 The conditions noted are these: higher = more signal.
Assay [7] can be described thus: probe aInhba binding on compound microarray – biochemical, small-molecule microarray, 635/667 nm fluorescence, primary screen (AID 1148).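 Also: score merges 667nm spot fluorescence with signal-to-noise for antibody binding to printed compounds.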 The conditions noted are these: higher = more signal.
The target in assay [8] is Torsin-1A (Homo sapiens) (UniProt O14656). Briefly: TOR1A wild-type binding on microarray – cell lysate, small-molecule microarray, lysate, 635/667 nm, primary screen (AID 1149). The following applies: COS7 hTOR1A-WT lysate, 635 nm fluorescence, higher = more signal.
For assay [9] the target is unchanged. As to the kind of experiment: torsin A mutant lysate binding on microarrays – cell lysate, small-molecule microarray, COS7 lysate, 635/667 nm fluorescence, primary screen (AID 1150).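 Also: score pools 667 nm emission and signal to noise measuring lysate protein binding.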 The following applies: COS7 hTOR1A mutant lysate, 635 nm fluorescence, higher = more signal.
Assay [10] deals with Sonic hedgehog protein (Shh). Briefly: Sonic hedgehog microarray binding compounds – biochemical, small-molecule microarray, 635/667 nm fluorescence, primary screen (AID 1151).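 Also: Shh protein binding to compounds spotted on small-molecule microarray slides; score combines spot fluorescence intensity with signal-to-noise across triplicate slides.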 The following applies: 635 nm fluorescence, higher = more signal.

The structures appear in SMILES notation. Activity calls are given as the source filed them. Unless noted, no rule for the calls is given here.

Chain of Streptavidin (Streptomyces avidinii) (P22629 whole entry, looked up): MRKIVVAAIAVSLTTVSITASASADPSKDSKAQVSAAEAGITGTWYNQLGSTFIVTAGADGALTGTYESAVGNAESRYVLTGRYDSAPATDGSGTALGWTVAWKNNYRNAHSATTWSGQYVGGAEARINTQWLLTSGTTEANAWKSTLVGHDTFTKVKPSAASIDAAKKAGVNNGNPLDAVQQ
Chain of Torsin-1A (Homo sapiens) (O14656 whole entry, looked up): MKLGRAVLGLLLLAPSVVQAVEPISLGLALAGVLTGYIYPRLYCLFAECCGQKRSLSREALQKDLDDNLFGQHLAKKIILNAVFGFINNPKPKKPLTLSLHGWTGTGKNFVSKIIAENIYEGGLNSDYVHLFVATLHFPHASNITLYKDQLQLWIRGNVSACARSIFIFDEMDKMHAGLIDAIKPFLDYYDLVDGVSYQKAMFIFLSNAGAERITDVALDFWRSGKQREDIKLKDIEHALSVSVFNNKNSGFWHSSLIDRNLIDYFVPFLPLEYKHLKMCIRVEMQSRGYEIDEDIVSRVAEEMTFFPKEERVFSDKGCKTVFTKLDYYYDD

Regarding `NCCCCCNC(=O)[C@@H]1C[C@@H]2C(=O)NCC(=O)N2[C@@H]1c1ccc(O)cc1`, the composite z-score was 0.892 in assay [1]; 1.2 in assay [6]; -0.0963 in [7]; 1.06 in the assay with Torsin-1A (Homo sapiens) [8]; 0.682 with Torsin-1A (Homo sapiens) [9]; 2.06 in assay [10]. Besides, the z-score in [2] was 0.104 (inactive); in assay [3] it was -0.735 (inactive); in assay [4], 0.557 (inactive); in assay [5], 0.467 (inactive).
As for `O=C1NC(=O)C2C1C=CC(C(O)C(c1ccccc1)c1ccccc1)N2Nc1ccc(Cl)cc1Cl` (stereo not given), the composite z-score in assay [1] was 0.223; in assay [6], 1.23; in [7], 0.102; with Torsin-1A (Homo sapiens) [8] it was -0.614; in the assay with Torsin-1A (Homo sapiens) [9], -0.0412; in [10], -0.566. The z-score in assay [2] is -1.78 (inactive); in [3], -0.548 (inactive); in assay [4], -0.14 (inactive); in assay [5], 0.253 (inactive).
On to `COc1ccc(C(O)C2C=CC3C(=O)NC(=O)C3N2Nc2ccccn2)c2ccccc12` (stereo not given), for which the composite z-score in [1] was 0.0373; in assay [6], -0.0105; in assay [7], -0.0791; in the assay with Torsin-1A (Homo sapiens) [8] it was 0.239; with Torsin-1A (Homo sapiens) [9], -0.274; in assay [10], 0.448. Also, the z-score in assay [2] is 1.04 (inactive); in assay [3] it was -0.507 (inactive); in assay [4] it was -0.133 (inactive); in [5], 0.214 (inactive).
As to `COCCOC(=O)N1C(=O)[C@@]2(c3cc(C#Cc4ccc(OC)cc4)ccc31)[C@H](C(N)=O)[C@H]1C(=O)O[C@H](c3ccccc3)[C@H](c3ccccc3)N1[C@@H]2c1ccccc1OCCO`, the composite z-score came out at 0.753 in assay [1]; 0.784 in [6]; 0.398 in assay [7]; 0.666 with Torsin-1A (Homo sapiens) [8]; 1.81 with Torsin-1A (Homo sapiens) [9]; 1.66 in assay [10]. Besides, the z-score in assay [2] is -3.77 (inactive); in assay [3], -0.438 (inactive); in [4], -0.168 (inactive); in assay [5] it was -0.134 (inactive).
For the molecule `CCOC(=O)C=Cc1cc([N+](=O)[O-])ccc1O`, the composite z-score is -0.128 in assay [1]; 0.572 in [6]; -0.0523 in assay [7]; 0.437 with Torsin-1A (Homo sapiens) [8]; 0.328 with Torsin-1A (Homo sapiens) [9]; -0.117 in [10]. Further, the z-score is -4.44 (inactive) in [2], -0.283 (inactive) in [3], 0.173 (inactive) in assay [4] and -2.08 (inactive) in [5].
For `COCCCNC(=O)[C@@]1(Cc2ccccc2N=[N+]=[N-])N=C(c2ccc(OCCCO)cc2)O[C@H]1c1ccccc1N=[N+]=[N-]`, the composite z-score is 0.266 in [1]; 1.14 in assay [6]; 0.3 in assay [7]; 0.328 with Torsin-1A (Homo sapiens) [8]; 1.05 in the assay with Torsin-1A (Homo sapiens) [9]; -0.319 in [10]. For the same molecule, the z-score in [2] is -4.63 (inactive); in assay [3], -0.557 (inactive); in assay [4] it was 0.834 (inactive); in assay [5], -0.803 (inactive).
On to `COCC(=C=CC[C@H](O)c1ccccc1OCCO)C[C@H](O)c1cc(Cl)cc(Cl)c1O`, for which the composite z-score was 0.626 in assay [1]; 0.423 in assay [6]; -0.0877 in assay [7]; -0.256 with Torsin-1A (Homo sapiens) [8]; 1.72 with Torsin-1A (Homo sapiens) [9]; 1.37 in assay [10]. Further, the z-score is -8.22 (active) in [2], 0.421 (inactive) in [3], 24.4 (active) in assay [4] and -0.753 (inactive) in [5].
With `COc1cc(OC)c(C(O)C2C=CC3C(=O)NC(=O)C3N2Nc2ccc(Cl)cc2Cl)cc1Br` (stereo not given), the composite z-score in [1] is 0.153; in assay [6], 1.64; in assay [7] it was 0.0111; with Torsin-1A (Homo sapiens) [8], -0.241; with Torsin-1A (Homo sapiens) [9], 0.414; in assay [10], -0.366. For the same molecule, the z-score in assay [2] was -2.57 (inactive); in [3] it was -0.835 (inactive); in [4], 0.433 (inactive); in assay [5], -0.919 (inactive).
On to `CN(C)C(=O)[C@]1(Cc2ccccc2CN=[N+]=[N-])N=C(c2ccc(OCCCO)cc2)O[C@@H]1c1ccccc1CN=[N+]=[N-]`, for which the composite z-score in assay [1] is 0.49; in [6], 0.61; in assay [7], 0.461; with Torsin-1A (Homo sapiens) [8], 1.14; with Torsin-1A (Homo sapiens) [9], 0.917; in assay [10], 1.11. In addition, the z-score in assay [2] is -5.26 (inactive); in assay [3], -0.611 (inactive); in assay [4], 1.31 (inactive); in assay [5], -0.394 (inactive).
In the case of `NC(=O)[C@@H]1[C@H]2C(=O)O[C@H](c3ccccc3)[C@H](c3ccccc3)N2[C@H](c2ccc(O)cc2)[C@@]12C(=O)Nc1ccc(C#CC3(O)CCCCCC3)cc12`, the composite z-score in assay [1] was -0.277; in assay [6], -1.08; in [7] it was -0.148; with Torsin-1A (Homo sapiens) [8], 0.398; with Torsin-1A (Homo sapiens) [9], 1.1; in [10], -0.323. Also, the z-score is -0.0907 (inactive) in assay [2], -0.269 (inactive) in [3], 0.568 (inactive) in assay [4] and -0.301 (inactive) in assay [5].
Consider `[N-]=[N+]=NCc1ccccc1C[C@]1(C(=O)N2CCOCC2)N=C(c2ccc(OCCCO)cc2)O[C@H]1c1ccccc1N=[N+]=[N-]`, for which the composite z-score came out at 0.774 in assay [1]; 0.808 in assay [6]; 0.0179 in assay [7]; 1.49 in the assay with Torsin-1A (Homo sapiens) [8]; 1.44 with Torsin-1A (Homo sapiens) [9]; 1.02 in [10]. Moreover, the z-score in assay [2] was -5.5 (inactive); in assay [3], -0.447 (inactive); in assay [4], -0.0017 (inactive); in assay [5], -1.86 (inactive).
Take `COC(=O)c1c(CC[C@@H](CO)NC(=O)N[C@H](Cn2cc(Cc3ccccc3)nn2)C(C)C)oc(C(C)=O)c1C(=O)OC`: the composite z-score was 0.367 in assay [1]; -0.166 in assay [6]; -0.0759 in assay [7]; -0.372 in the assay with Torsin-1A (Homo sapiens) [8]; 0.882 in the assay with Torsin-1A (Homo sapiens) [9]; 2.1 in assay [10]. In addition, the z-score was -2.8 (inactive) in [2], -0.973 (inactive) in assay [3], 0.904 (inactive) in [4] and -1.21 (inactive) in assay [5].
On to `Cc1ccc(S[C@]2(C(=O)NCC(C)C)CC(=O)N(Cc3cc(C(F)(F)F)cc(C(F)(F)F)c3)[C@@H]2c2ccc(CO)cc2I)cc1`, for which the composite z-score in assay [1] is -0.0088; in assay [6], -0.634; in [7], 0.0173; with Torsin-1A (Homo sapiens) [8] it was -1.72; in the assay with Torsin-1A (Homo sapiens) [9], -0.913; in assay [10] it was -1.05. Further, the z-score was -1.19 (inactive) in assay [2], -0.486 (inactive) in [3], 0.441 (inactive) in assay [4] and 0.845 (inactive) in assay [5].
For `CC(=O)NCCCC[C@@H]1NC(=O)[C@@H]2C[C@H](C(=O)NCCCCCCNC(=O)CS)[C@H](c3cccc(OCCO)c3)N2C1=O`, the composite z-score is 0.611 in assay [1]; -0.088 in assay [6]; -0.179 in assay [7]; 0.442 with Torsin-1A (Homo sapiens) [8]; 0.669 with Torsin-1A (Homo sapiens) [9]; 1.63 in [10]. Further, the z-score in assay [2] was 0.206 (inactive); in [3] it was -1.05 (inactive); in assay [4], 0.135 (inactive); in assay [5], -0.67 (inactive).
On to `CCCCC(O)C1C=CC2C(=O)N(c3ccccc3)C(=O)C2N1Nc1ccccc1F` (stereo not given), for which the composite z-score in assay [1] was 0.182; in assay [6] it was 2.09; in assay [7] it was 0.297; with Torsin-1A (Homo sapiens) [8], 0.31; in the assay with Torsin-1A (Homo sapiens) [9], 0.129; in assay [10], -0.0688. In addition, the z-score in assay [2] is 0.615 (inactive); in [3], -0.571 (inactive); in [4], -0.143 (inactive); in assay [5], 0.569 (inactive).

(Values after PubChem BioAssay.)
